Source: PubChem
Pf growth 48h – P. falciparum growth inhibition at 48 hours (one generation); 310,000 tested, 5.9% active; Potency, µM (titrated, usually from 28.7 µM), without a hit: at the highest dose activity change, negative = inhibition, most hits filed as inhibitors; AID 504832; P. falciparum luciferase growth in erythrocytes, 48 h; further: potency means the concentration at half of the fitted maximal effect; on the % scale 0 is the no-effect control and ±100 the full control effect
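Luciferase-expressing parasites in RBCs, 2% Hct / 0.1% parasitemia final; RPMI 1640 + 0.5% Albumax; 37 C, 5% CO2, one generation; luminescence read-out, lower signal = inhibition.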
SARS PLpro yeast – blocks SARS-CoV papain-like protease in a yeast assay. 330,000 tested, 0.19% active. S. cerevisiae expressing SARS-CoV PLpro, growth rescue. Potency, µM (titrated, usually from 32.9 µM), for inactives: at the top dose activity, positive = growth rescue, hits mostly activators; calls by dose curve; further: potency means the concentration at half of the fitted maximal effect; 0% is about no effect; nearly all actives have a fitted effect of over 55% in size
Shiga inhibitor – inhibitors of Shiga toxin in Vero cells; Vero cells, Shiga toxin protein synthesis inhibition reporter; inhibition, % at 38.7 µM; 290,000 tested, 9.2% active; in the data active means inhibition mostly above about 28%, no sharp cut-off; inactive means mostly below about 43%; further: 0% is about no effect
Pf growth 96h – P. falciparum growth inhibition at 96 hour, primary screen for plastid delayed-death inhibitors; P. falciparum luciferase reporter growth, 96 h; AID 504834; Potency, µM (highest dose often 28.7 µM), without a hit: top-dose activity change, negative = inhibition, most hits filed as inhibitors; 320,000 tested, 6.9% active; further: potency means the concentration at half of the fitted maximal effect; on the % scale 0 is the no-effect control and ±100 the full control effect
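Parasite growth measured via integrated firefly luciferase reporter in P. falciparum. Infected erythrocytes at 2% hematocrit, 0.05% parasitemia final were treated 96 hours at 37 C under 5% CO2, and luminescence was read.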
Cycloheximide cs – counter-screen for Shiga toxin inhibitors: cycloheximide protein synthesis inhibition | AID 2314 | cell reporter, cycloheximide protein synthesis inhibition counterscreen | 300,000 tested, 12% active | max response, %; in the data active means max response mostly above about 13%, no sharp cut-off; inactive means mostly below about 14%; further: read at 38.3 µM for the half of the compounds with a filed dose; 0% is about no effect
NS1 function inh – inhibitors of influenza NS1 protein function. Potency, µM (highest dose often 46.1 µM), for inactives: at the top dose activity, positive = more growth. 270,000 tested, 0.4% active; calls by dose curve; further: potency means the concentration at half of the fitted maximal effect; actives are rising curves; nearly all actives have a fitted effect of over 50% in size
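Recovery from NS1-induced slow growth read by OD600 in budding yeast switched to galactose assay medium (pH 6.0, -URA) at 1:100 dilution. Compound 23 nl per well; the matching strain lacking NS1 serves as control.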
The depositor's hits bear a star; i = inactive; u = inconclusive; x = no result given; + = active, no number; [ ] = remark or other dose. The list is not random: actives were taken first. Their share in the collection is about 21%. Unless noted, the call rests on the fitted dose curve; in most records, active means well fitted inhibition curve with a large enough effect; inconclusive means small, poorly fitted or top-dose-only effect, or another doubt; inactive means no such curve, though single readings can be large or run the other way.

SMILES	Pf growth 48h	SARS PLpro yeast	Shiga inhibitor	Pf growth 96h	Cycloheximide cs	NS1 function inh
CC(=O)NCCOC(=O)Nc1ccncc1	x	6%	-4	-25%	-1	-3%
Cc1cccc(C)c1OCC(=O)NC1CC1	2.9µM*	1%	-16	2%	-4	2%
Cc1cc(C)cc(CC2CC(=O)N(c3nc(C)cc(C)n3)C2=O)c1 (configuration not stated)	21%	-1%	51*	-1%	27*	-15%
CC(C)(C)c1ccc(/C=C/C(=O)Nc2ccncc2)cc1	8%	u	67*	5%	53*	-19%
COc1ccc(Cl)cc1NC(=O)CN(C)C(=O)c1cc(-c2ccncc2)nc2ccccc12	9.3µM*	-1%	x	5.2µM*	x	x
N#Cc1c(-c2ccccc2F)cc(C2CC2)nc1SCC(=O)c1cccs1	u	8%	-12	u	13*	12%
Cc1onc(-c2ccccc2)c1C(=O)OCc1nnc(-c2ccc([N+](=O)[O-])cc2)o1	-7%	1%	x	-9%	x	x
CCCNC(=O)N1CCC(c2nc3ccccc3s2)CC1	1%[0.00184 µM]	0%	-4	u	-3	-5%
CN(C(=O)CSc1nnc(-c2ccc(F)cc2)n1C)C1CCS(=O)(=O)C1 (configuration not stated)	x	-4%	x	x	x	x
COc1ccc(C2(C)NC(=O)NC2=O)cc1OC (configuration not stated)	10%	6%	-7	35%	0	-1%
Cc1ccc(C(=O)NC(=S)Nc2ccc(N3CCN(C(=O)c4ccco4)CC3)cc2)cc1	u	-7%	-11	5.2µM*	11	3%
COC(=O)c1sccc1NC(=O)COc1ccc(Cl)cc1Cl	63%	3%	12	u	9	-14%
CCOc1ccc2nc(NC(=O)CSc3nc(SC)ns3)sc2c1	u	-1%	70*	91%	55*	10%
CCOC(=O)c1cc(CC)sc1NC(=O)Cc1ccsc1	22%	-1%	-3	3.3µM*	-1	-52%
COc1ccc(-c2c(-c3ccccc3)c(C(=O)C(=O)NCCCN(C)C)n3ccc4cc(OC)c(OC)cc4c23)cc1OC	x	2%	-10	2.9µM*	-7	4%
CCc1cc2c3c([nH]c2cc1S(=O)(=O)NCCCOC)CC(C)(C)CC3=O	u	0%	-4	-28%	2	-3%
COc1ccc(S(=O)(=O)N2CCOC23CCN(S(=O)(=O)c2cccs2)CC3)cc1	u	0%	x	u	x	x
CCOc1ccc(Cl)cc1/C=N/NC(=O)c1ccccc1	35%	-11%	65*	-20%	29*	4%
COc1ccc(-n2cnnc2SCC(=O)c2cc(C)n(Cc3cccs3)c2C)cc1	-24%	-3%	-1	-3%	-4	14%
Cc1onc(-c2c(Cl)cccc2Cl)c1C(=O)c1c[nH]c(C(=O)NCC2CCCO2)c1 (configuration not stated)	10µM*	-3%	26	u	0	x
Cc1ccc(C(=O)NC2CCCCCC2)cc1N1CCCC1=O	0%	2%	14	u	23*	-6%
O=C(NCc1ccco1)c1cc(-c2ccc3c(c2)OCO3)on1	176%	-3%	109*	u	42*	1%
CC(=O)Nc1ccc(OCC(=O)NCCc2ccc(Cl)cc2)cc1	24%	u	-18	13µM*	-2	-11%
C/C(CC(=O)Nc1ccc(C)c(Cl)c1)=N\NC(=O)Cc1ccccc1	-6%	-14%	-7	5%	8	20%
COc1ccc(-c2cc(C(=O)O)c(C)o2)cc1OC	u	3%	-20	x	-7	-35%
SMILES	Pf growth 48h	SARS PLpro yeast	Shiga inhibitor	Pf growth 96h	Cycloheximide cs	NS1 function inh
COc1ccc(C(=O)C[n+]2cccc(C(N)=O)c2)cc1	12%	1%	2	u	-3	2%
c1ccc(CCNc2nc3ccccc3s2)cc1	x	-25%	85*	-36%	67*	-75%
CCOc1ccc(S(=O)(=O)NCCCl)cc1	5%	1%	0	27%	9	3%
CC(C)(C)c1ccc(C(=O)NCCCNC(=O)c2ccccn2)cc1	10%	-2%	42*	-20%	11	-16%
Cc1cc(CN(C)C(=O)c2cc(COc3ccc(C)c(C)c3)on2)on1	25%	-4%	64*	-25%	56*	-29%
Cc1ccc(NC(=O)c2ncc(Cl)c(Cl)c2Cl)cc1C	283%	0%	61	125%	40*	3%
C[C@H](NCc1c[nH]c2ccccc12)c1ccccc1	-10%	7%	x	-19%	-1	3%
O=C(CC(=O)N/N=C/c1ccc(C(=O)O)cc1)NCCc1ccccc1	-6%	1%	-13	12%	-1	12%
O=C(Nc1sc2c(c1C(=O)NCCCO)CCCC2)c1ccccc1	u	1%	14	u	6	-16%
O=C(Cc1ccc(Cl)cc1)NNC(=O)c1ccco1	15%	2%	-26	u	9	-2%
CCOC(=O)c1ccc(NC(=S)N2CCN(CCN=CC3=C(O)CC(C)(C)CC3=O)CC2)cc1	-25%	2%	-4	5%	-2	1%
O=C(NN=Cc1ccc(O)cc1)c1ccccc1NS(=O)(=O)c1cccs1	x	13%	x	x	x	x
CC(C)(C)c1nc(SCC(=O)Nc2nc3c(s2)CCCC3)c2ccccc2n1	1.2µM*	-4%	4	u	-2	-10%
CCn1c(SCC(=O)Nc2nccs2)nnc1-c1cccnc1	11%	-1%	19	21%	31*	10%
CCOC(=O)C1=NN(C(C)=O)C2(CC(=O)N(c3cccc(C)c3)C2=O)C1 (configuration not stated)	11%	12%	-16	71%	-2	3%
O=C(NNC(=O)c1ccc(Br)s1)c1cccc(Cl)c1	u	-40%	x	41%	x	x
COc1ccc(OC)c2nc(-c3ccc4c(c3)OCO4)ccc12	x	-2%	105*	422%	62*	-36%
CSCCC(NC(=O)COc1ccccc1)C(=O)NCc1cccs1 (configuration not stated)	-10%	-4%	13	0%	1	9%
O=C(NC1CCCC1)c1ccc([N+](=O)[O-])s1	1%	-19%	11	10µM*	10	x
Cc1cccc2sc(NNC(=O)c3ccc(S(=O)(=O)N4CCCC(C)C4)cc3)nc12 (configuration not stated)	31%	8.9µM*	16	39%	3	-12%
O=C(NC1CCCC1)c1ccc2nc[nH]c2c1	4%	-1%	16	-19%	-1	-5%
